Where “and” joins values, the source holds several entries; their conditions need not be identical. Equal values may be shown once. This is part of a sample that, as a whole, favours compounds with a hit. Of some 79,000 tested, about 15% had one in any assay. Some compounds were tested as several samples or in several runs, with calls that do not always agree. Calls of active or inactive are those of the source. Cut-off read from the data, not from the text of the source: active = growth inhibition above about 70%; inactive = the rest.
What was measured:
[1] = NCI Yeast Anticancer Drug Screen. Data for the rad52 strain (AID 147);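 note: 0% = growth of vehicle-treated control cultures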; conditions: S. cerevisiae rad52 mutant growth inhibition, stronger effect = higher value
Summary of the method: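 Compounds are applied to a genetically defined yeast strain lacking normal DNA damage repair, and inhibition of growth is expressed relative to cultures given vehicle only.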

[2] = NCI Yeast Anticancer Drug Screen. Data for the wt1 strain (AID 149);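 note: 0% = growth of vehicle-treated wt1 cultures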; conditions: S. cerevisiae wt1 strain (SPY 50644) growth inhibition, stronger effect = higher value
Summary of the method: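 Vehicle-normalised growth inhibition; strain wt1; compound exposure.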

[3] = NCI Yeast Anticancer Drug Screen. Data for the rad50EPP+ strain (AID 151);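 note: 0% = growth of vehicle-treated control cultures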; conditions: S. cerevisiae rad50 mutant strain, stronger effect = higher value
Summary of the method: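 Compounds were applied to the rad50EPP+ yeast strain, which bears a defined DNA repair alteration, and growth inhibition was determined relative to vehicle-treated cultures.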

[4] = NCI Yeast Anticancer Drug Screen. Data for the mgt1 strain (AID 153); conditions: S. cerevisiae mgt1 mutant growth inhibition, stronger effect = higher value
Summary of the method: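 Strain: mgt1 yeast, one of a set carrying defined DNA damage repair or cell cycle control alterations. Compound-treated growth compared with vehicle.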

[5] = NCI Yeast Anticancer Drug Screen. Data for the rad50 strain (AID 155);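 note: 0% = growth of vehicle-only cultures of the same strain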; conditions: S. cerevisiae rad50 strain growth inhibition, stronger effect = higher value
Summary of the method: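 A DNA repair-deficient yeast mutant serves as the test organism; compound-induced growth inhibition is calculated against vehicle-treated cells.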

[6] = NCI Yeast Anticancer Drug Screen. Data for the mec2-1 strain (AID 157); conditions: S. cerevisiae mec2-1 strain, stronger effect = higher value
Summary of the method: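 Strain: mec2-1 (DNA repair/cell cycle alteration). Compound exposure, then growth measured; inhibition expressed relative to vehicle.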

[7] = NCI Yeast Anticancer Drug Screen. Data for the rad14 strain (AID 159);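 note: 0% = growth of vehicle-treated control cultures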; conditions: S. cerevisiae rad14 strain growth inhibition, stronger effect = higher value
Summary of the method: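 Vehicle-treated cultures served as the baseline for growth inhibition of a DNA repair-mutant yeast strain exposed to each compound.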

[8] = NCI Yeast Anticancer Drug Screen. Data for the sgs1 mgt1 strain (AID 161);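 note: 0% = growth of cultures given vehicle only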; conditions: S. cerevisiae sgs1 mgt1 strain, stronger effect = higher value
Summary of the method: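 Inhibition of yeast growth, normalised to vehicle-treated controls, is reported for a strain bearing genetic alterations in DNA damage repair.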

[9] = NCI Yeast Anticancer Drug Screen. Data for the CLN2oe strain (AID 163);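 note: 0% = growth of vehicle-only control cultures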; conditions: S. cerevisiae CLN2oe strain, stronger effect = higher value
Summary of the method: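 Growth of a genetically modified yeast strain is measured after compound exposure and compared with cultures given vehicle alone.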

[10] = NCI Yeast Anticancer Drug Screen. Data for the cln2 rad14 strain (AID 165);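 note: 0% = growth equal to vehicle treated cultures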; conditions: S. cerevisiae cln2 rad14 strain, stronger effect = higher value
Summary of the method: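 Compounds are applied to the cln2 rad14 yeast strain, and growth is then compared with that of vehicle-treated cultures to give inhibition.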

[11] = NCI Yeast Anticancer Drug Screen. Data for the bub3 strain (AID 167); conditions: S. cerevisiae bub3 mutant strain, stronger effect = higher value
Summary of the method: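 Inhibition values come from growth of compound-treated mutant yeast normalised to vehicle-treated controls.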

[12] = NCI Yeast Anticancer Drug Screen. Data for the wt2 strain (AID 169);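 note: 0% = growth of vehicle-treated yeast cultures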; conditions: S. cerevisiae wt2 strain growth inhibition, stronger effect = higher value
Summary of the method: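 This strain belongs to a panel of yeast strains with defined genetic alterations in DNA damage repair or cell cycle control. Compounds are applied, and growth inhibition is measured against vehicle-treated cultures.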

[13] = NCI Yeast Anticancer Drug Screen. Data for the mlh1 strain (AID 171);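 note: 0% = growth of vehicle-treated control cultures of the same strain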; conditions: S. cerevisiae mlh1 strain growth inhibition, stronger effect = higher value
Summary of the method: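 Growth of the mutant yeast strain after compound exposure, expressed as inhibition relative to vehicle-only controls.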

[14] = NCI Yeast Anticancer Drug Screen. Data for the sgs1 strain (AID 173);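 note: 0% = growth of vehicle-only control cultures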; conditions: S. cerevisiae sgs1 mutant, stronger effect = higher value
Summary of the method: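 Growth of a yeast strain bearing a defined genetic alteration is measured after compound treatment. Inhibition is expressed relative to vehicle-only controls.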

[15] = NCI Yeast Anticancer Drug Screen. Data for the mlh1 rad18 strain (AID 175); conditions: S. cerevisiae mlh1 rad18 strain growth inhibition, stronger effect = higher value
Summary of the method: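 Read-out is yeast growth inhibition, calculated against vehicle-only controls. The compound was applied to a strain engineered with DNA damage repair alterations.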

[16] = NCI Yeast Anticancer Drug Screen. Data for the rad18 strain (AID 177); conditions: S. cerevisiae rad18 mutant growth inhibition, stronger effect = higher value
Summary of the method: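 Growth of the mutant yeast strain after compound exposure, normalised to vehicle-only cultures.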

[17] = at 5.0 µM (retest, dose inferred, filed as 0.5)
[18] = at 50.0 µM (retest, dose inferred, filed as 5.0)

O=c1[nH]c2ccc(Cl)cc2o1
growth inhibition ([1]; at 1.2 µM): -14% (inactive)
growth inhibition ([1]; at 3.7 µM): -10% (inactive)
growth inhibition ([1]; at 11.0 µM): -11% (inactive)
growth inhibition ([1]; at 33.0 µM): -13% (inactive)
growth inhibition ([1]; at 100.0 µM): -1% (inactive)
growth inhibition ([2]; at 1.2 µM): -30% (inactive)
growth inhibition ([2]; at 3.7 µM): -28% (inactive)
growth inhibition ([2]; at 11.0 µM): -33% (inactive)
growth inhibition ([2]; at 33.0 µM): -32% (inactive)
growth inhibition ([2]; at 100.0 µM): -23% (inactive)
growth inhibition ([3]; at 1.2 µM): -43% (inactive)
growth inhibition ([3]; at 3.7 µM): -42% (inactive)
growth inhibition ([3]; at 11.0 µM): -33% (inactive)
growth inhibition ([3]; at 33.0 µM): -52% (inactive)
growth inhibition ([3]; at 100.0 µM): -64% (inactive)
growth inhibition ([4]; at 1.2 µM): -45% (inactive)
growth inhibition ([4]; at 3.7 µM): -37% (inactive)
growth inhibition ([4]; at 11.0 µM): -28% (inactive)
growth inhibition ([4]; at 33.0 µM): -33% (inactive)
growth inhibition ([4]; at 100.0 µM): -23% (inactive)
growth inhibition ([5]; at 1.2 µM): -31% (inactive)
growth inhibition ([5]; at 3.7 µM): -23% (inactive)
growth inhibition [5, 17]: 47% (inactive) and 1% (inactive)
growth inhibition ([5]; at 11.0 µM): -17% (inactive)
growth inhibition ([5]; at 33.0 µM): -19% (inactive)
growth inhibition [5, 18]: 98% (active) and 64% (inactive)
growth inhibition ([5]; at 50.0 µM): 15.6% (inactive) and 15.7% (inactive)
growth inhibition ([5]; at 100.0 µM): -18% (inactive)
growth inhibition ([6]; at 1.2 µM): -62% (inactive)
growth inhibition ([6]; at 3.7 µM): -70% (inactive)
growth inhibition [6, 17]: 48% (inactive) and -3% (inactive)
growth inhibition ([6]; at 11.0 µM): -60% (inactive)
growth inhibition ([6]; at 33.0 µM): -47% (inactive)
growth inhibition [6, 18]: 93% (active) and 68% (inactive)
growth inhibition ([6]; at 50.0 µM): 3.9% (inactive) and 2.1% (inactive)
growth inhibition ([6]; at 100.0 µM): -53% (inactive)
growth inhibition ([7]; at 1.2 µM): -44% (inactive)
growth inhibition ([7]; at 3.7 µM): -38% (inactive)
growth inhibition ([7]; at 11.0 µM): -28% (inactive)
growth inhibition ([7]; at 33.0 µM): -35% (inactive)
growth inhibition ([7]; at 100.0 µM): -32% (inactive)
growth inhibition [8, 17]: 6% (inactive) and 1% (inactive)
growth inhibition [8, 18]: 20% (inactive) and 51% (inactive)
growth inhibition ([8]; at 50.0 µM): 15.4% (inactive) and -2.75% (inactive)
growth inhibition ([9]; at 1.2 µM): -25% (inactive)
growth inhibition ([9]; at 3.7 µM): -26% (inactive)
growth inhibition ([9]; at 11.0 µM): -30% (inactive)
growth inhibition ([9]; at 33.0 µM): -34% (inactive)
growth inhibition ([9]; at 100.0 µM): -15% (inactive)
growth inhibition [10, 17]: 46% (inactive) and 2% (inactive)
growth inhibition [10, 18]: 53% (inactive) and 43% (inactive)
growth inhibition ([10]; at 50.0 µM): 23.1% (inactive) and -1.85% (inactive)
growth inhibition ([11]; at 1.2 µM): -15% (inactive)
growth inhibition ([11]; at 3.7 µM): -1% (inactive)
growth inhibition [11, 17]: 57% (inactive) and 20% (inactive)
growth inhibition ([11]; at 11.0 µM): 7% (inactive)
growth inhibition ([11]; at 33.0 µM): 71% (active)
growth inhibition [11, 18]: 92% (active) and 96% (active)
growth inhibition ([11]; at 50.0 µM): 87.3% (active) and 92% (active)
growth inhibition ([11]; at 100.0 µM): 92% (active)
growth inhibition ([12]; at 1.2 µM): -27% (inactive)
growth inhibition ([12]; at 3.7 µM): -27% (inactive)
growth inhibition ([12]; at 11.0 µM): -31% (inactive)
growth inhibition ([12]; at 33.0 µM): -27% (inactive)
growth inhibition ([12]; at 100.0 µM): -6% (inactive)
growth inhibition ([13]; at 1.2 µM): -41% (inactive)
growth inhibition ([13]; at 3.7 µM): -33% (inactive)
growth inhibition ([13]; at 11.0 µM): -56% (inactive)
growth inhibition ([13]; at 33.0 µM): -41% (inactive)
growth inhibition ([13]; at 100.0 µM): -27% (inactive)
growth inhibition ([14]; at 1.2 µM): -36% (inactive)
growth inhibition ([14]; at 3.7 µM): -47% (inactive)
growth inhibition ([14]; at 11.0 µM): -48% (inactive)
growth inhibition ([14]; at 33.0 µM): -34% (inactive)
growth inhibition ([14]; at 100.0 µM): -22% (inactive)
growth inhibition [15, 17]: 52% (inactive) and 1% (inactive)
growth inhibition [15, 18]: 92% (active) and 32% (inactive)
growth inhibition ([15]; at 50.0 µM): 24.9% (inactive) and -2.65% (inactive)
growth inhibition ([16]; at 1.2 µM): -39% (inactive)
growth inhibition ([16]; at 3.7 µM): -34% (inactive)
growth inhibition ([16]; at 11.0 µM): -46% (inactive)
growth inhibition ([16]; at 33.0 µM): -38% (inactive)
growth inhibition ([16]; at 100.0 µM): -21% (inactive)

From PubChem BioAssay (NCI)
